# Results from PubChem BioAssay (Tox21).
# “And” between values parts separate entries of the source, which are not always exact repeats. Equal values may be shown once. Results filed as inconclusive are left out. A call without a number means that no potency is given here. Some compounds were tested as several samples or in several runs, with calls that do not always agree. The source made the active and inactive calls. Unless noted, calls come from the whole dose curve; as a rule, active = well fitted cell-killing curve with a large enough effect in the repeat runs; inconclusive = weak or mixed curves, or effect the other way; inactive = flat fitted curve, though single readings scatter.
# Experiment: Nuclear factor erythroid 2-related factor 2/antioxidant responsive element (Nrf2/ARE) small molecule agonists: qHTS cell viability counter screen in human keratinocytes (AID 1919968); note: nearly all actives have a fitted effect of over 55% in size
# Settings: KeratinoSens HaCaT ARE cells viability, CellTiter-Fluor, 24 h; series mostly up to 92.4 µM; activity change, negative = cytotoxicity: at the top concentration
# Procedure, shortened: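 Fluorescence read-out from CellTiter-Fluor after 1 h at 37 C. Wells held HaCaT-derived ARE-luciferase reporter cells (1,500/well) treated 23 h with DMSO-dissolved compounds. Run in the same wells as the luciferase agonist read.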
# Potency is the fitted concentration of half-maximal effect.
Compound,"activity change, negative = cytotoxicity",Potency
O=C(NCc1cccnc1)Nc1ccc([N+](=O)[O-])cc1,-4.7% (inactive),–
ClC1=C(Cl)[C@]2(Cl)[C@@H]3[C@@H](Cl)[C@H](Cl)C[C@@H]3[C@@]1(Cl)C2(Cl)Cl,-0.492% (inactive),–
COP(=O)(OC)OC=C(Cl)Cl,–,inactive
CNC(=O)CSP(=S)(OC)OC,–,inactive
CCOP(=O)(O)OCC (tested in a mixture with another compound),–,inactive and 24.1 µM (active)
CC(C)OC(=O)Nc1cccc(Cl)c1,–,inactive
C=CCc1ccc(OC)cc1,–,inactive
Oc1ccc(C(c2ccc(O)cc2)(C(F)(F)F)C(F)(F)F)cc1,–,38.4 µM (active) and 54.5 µM (active)
COc1cc(OC)nc(NC(=O)NS(=O)(=O)c2ncccc2C(=O)N(C)C)n1,5.8% (inactive),–
O=C(Cl)CCl,2.16% (inactive),–
NC(=O)CF,5.97% (inactive),–
CC(=[OH+])/C=C(/C)[O-].CC(=[OH+])/C=C(\C)[O-].CC(=[OH+])/C=C(\C)[O-].[Al],1.41% (inactive),–
Cc1ccc(CCl)cc1,-7.25% (inactive),–
CC(C)(C)OOC(=O)c1ccccc1,–,inactive
Nc1ccc(-c2ccc(N)cc2)cc1,–,inactive
COP(N)(=O)SC (stereo unspecified),–,inactive
Cc1ccc([N+](=O)[O-])cc1C,–,inactive
NC(=O)O,-0.545% (inactive),–
Clc1cccc(Cl)c1,-2.08% (inactive),–

Compound,"activity change, negative = cytotoxicity",Potency
CC(COc1ccc(Oc2ccccc2)cc1)Oc1ccccn1 (stereo unspecified),2.18% (inactive),–
O=C(CBr)c1ccc(O)cc1,3.41% (inactive),–
Cn1c(-c2ccccc2)cc(-c2ccccc2)[n+]1C,–,inactive
O=C1CCCN1,–,inactive
CCCCCCCCCCCCCCCC[N+](C)(C)C,–,61.1 µM (active) and 5.96 µM (active)
O=S(=O)(O)OOS(=O)(=O)O,–,inactive
CCCCCCCCOC(=O)c1ccccc1C(=O)OCCCCCCCC,–,inactive
CCCCCCCCCCCCCl,–,inactive
COP(=S)(OC)SCN1C(=O)c2ccccc2C1=O,–,inactive
O=c1[nH]c(=O)n(Cl)c(=O)n1Cl,–,inactive
CCOP(OCC)OCC,–,inactive
OCC1CO1 (stereo unspecified),–,inactive
CCOP(=S)(OCC)SCCSCC,–,inactive
COP(=S)(OC)Oc1ccc([N+](=O)[O-])cc1,–,inactive
COc1ccc2c3c1O[C@H]1[C@@H](O)C=C[C@H]4[C@@H](C2)N(C)CC[C@@]341,-1.36% (inactive),–
Oc1ccc(Cl)cc1Cc1ccccc1,–,43.3 µM (active) and 31 µM (active)
C=C(Cl)CCl,4.52% (inactive),–
Cc1ccc(Cl)c(O)c1,-2.49% [at 42.5 µM] (inactive),–
CCN(CC)N=O,–,inactive

# Experiment: Nuclear factor erythroid 2-related factor 2/antioxidant responsive element (Nrf2/ARE) small molecule agonists: luciferase reporter gene qHTS assay in human keratinocytes (AID 1919969; calls by dose curve; note: nearly all actives have a fitted effect of over 35% in size)
# Settings: KeratinoSens HaCaT ARE-luciferase, luminescence, 24 h; series mostly up to 92.4 µM; activity, positive = activation: at the top concentration
Compound,"activity, positive = activation",Potency
O=C(NCc1cccnc1)Nc1ccc([N+](=O)[O-])cc1,-0.626% (inactive),–
ClC1=C(Cl)[C@]2(Cl)[C@@H]3[C@@H](Cl)[C@H](Cl)C[C@@H]3[C@@]1(Cl)C2(Cl)Cl,-7.56% (inactive),–
COP(=O)(OC)OC=C(Cl)Cl,–,55 µM (active) and inactive
CNC(=O)CSP(=S)(OC)OC,9.03% (inactive),–
CCOP(=O)(O)OCC (tested in a mixture with another compound),–,inactive
CC(C)OC(=O)Nc1cccc(Cl)c1,26.8% (inactive),–
C=CCc1ccc(OC)cc1,–,inactive
Oc1ccc(C(c2ccc(O)cc2)(C(F)(F)F)C(F)(F)F)cc1,–,inactive
COc1cc(OC)nc(NC(=O)NS(=O)(=O)c2ncccc2C(=O)N(C)C)n1,3.56% (inactive),–
O=C(Cl)CCl,-2.01% (inactive),–
NC(=O)CF,-0.711% (inactive),–
CC(=[OH+])/C=C(/C)[O-].CC(=[OH+])/C=C(\C)[O-].CC(=[OH+])/C=C(\C)[O-].[Al],-15.5% (inactive),–
Cc1ccc(CCl)cc1,-3.27% (inactive),–
CC(C)(C)OOC(=O)c1ccccc1,–,inactive
Nc1ccc(-c2ccc(N)cc2)cc1,–,inactive
COP(N)(=O)SC (stereo unspecified),–,inactive
Cc1ccc([N+](=O)[O-])cc1C,–,inactive
NC(=O)O,-13.5% (inactive),–
Clc1cccc(Cl)c1,-5.56% (inactive),–

Compound,"activity, positive = activation",Potency
CC(COc1ccc(Oc2ccccc2)cc1)Oc1ccccn1 (stereo unspecified),–,17.2 µM (active)
O=C(CBr)c1ccc(O)cc1,–,68.6 µM (active)
Cn1c(-c2ccccc2)cc(-c2ccccc2)[n+]1C,–,inactive
O=C1CCCN1,–,inactive
CCCCCCCCCCCCCCCC[N+](C)(C)C,–,inactive
O=S(=O)(O)OOS(=O)(=O)O,–,inactive
CCCCCCCCOC(=O)c1ccccc1C(=O)OCCCCCCCC,–,inactive
CCCCCCCCCCCCCl,–,inactive
COP(=S)(OC)SCN1C(=O)c2ccccc2C1=O,–,61.6 µM (active) and 68.6 µM (active) and inactive
O=c1[nH]c(=O)n(Cl)c(=O)n1Cl,–,inactive
CCOP(OCC)OCC,–,inactive
OCC1CO1 (stereo unspecified),–,inactive
CCOP(=S)(OCC)SCCSCC,–,inactive
COP(=S)(OC)Oc1ccc([N+](=O)[O-])cc1,–,inactive
COc1ccc2c3c1O[C@H]1[C@@H](O)C=C[C@H]4[C@@H](C2)N(C)CC[C@@]341,–,23.9 µM (active) and inactive
Oc1ccc(Cl)cc1Cc1ccccc1,–,22 µM (active) and inactive
C=C(Cl)CCl,-1.81% (inactive),–
Cc1ccc(Cl)c(O)c1,3.63% [at 42.5 µM] (inactive),–
CCN(CC)N=O,–,inactive
